Rows were chosen to be rich in hits. Some 1.8% of all compounds tested hit in one or more screens of this group.
MazEF act – activators of E. coli MazEF toxin-antitoxin RNase; P0AE70; FAM/BHQ RNA-DNA oligo cleavage fluorescence, 5 h; 350,000 tested, 0.32% active; activation, % at 20 µM; AID 504720; in the data active = activation above about 50%
Target sequence (P0AE70 whole entry, looked up): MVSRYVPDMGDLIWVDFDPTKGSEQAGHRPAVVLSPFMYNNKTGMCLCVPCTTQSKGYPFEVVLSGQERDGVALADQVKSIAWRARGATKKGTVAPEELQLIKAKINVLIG
SSB-PriA inh – inhibitors of Klebsiella pneumoniae PriA binding to SSB C-terminal tail | inhibition, % at 33 µM | AlphaScreen SSBct-PriA binding, biotinylated peptide | AID 1272365 | 430,000 tested, 0.6% active; in the data active = inhibition mostly above about 37%, no sharp cut-off; inactive = mostly below about 20%
PrP 5UTR inh – suppresses PrP 5' UTR mRNA reporter expression | AID 488862 | cell-based PrP 5' UTR mRNA reporter, plate reader | 340,000 tested, 0.35% active | inhibition, % (no concentration beside the values); in the data active = inhibition above about 52%
PfHsp40 yeast – rescue of PfHsp40-mediated yeast toxicity; S. cerevisiae expressing PfHsp40, growth rescue, ATP luminescence; growth rescue, % at 12.5 µM; 340,000 tested, 0.68% active; in the data active = growth rescue above about 28%, passing the limit was not always enough;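 note: yeast W303a lacking pdr1 and pdr3 grown in galactose medium; growth measured after three days at 30 °C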
PrPC TRFRET – cell surface PrPC inhibition, primary TR-FRET screen; P04156; TR-FRET read-out; inhibition, % at 13.8 µM; 370,000 tested, 0.43% active; in the data active = inhibition above about 24%
Of the large screens only hits and unclear results are named; the others gave an inactive call; ! = not active in a repeat.

CCOC(=O)[C@H]1[C@H]2COc3ccc(Br)cc3[C@@H]2N2C(=O)[C@H](C)NC(=O)[C@@]12C	none
CC1CCCC(=NNc2ccc([N+](=O)[O-])cc2[N+](=O)[O-])C1 (centres undefined)	SSB-PriA inh 58 (no result: MazEF act, PrP 5UTR inh, PfHsp40 yeast, PrPC TRFRET)
CC(=O)c1ccc(NC(=O)COC(=O)C2CC3C=CC2C3)cc1 (centres undefined)	none
CCOC(=O)C1(Cc2ccccc2C)CCCN(C(=O)c2ccnn2C)C1 (centres undefined)	none
O=C1C=C(c2cccc3c2Oc2ccccc2S3)C[C@@H](c2ccc3c(c2)OCO3)C1	none (no result: MazEF act, SSB-PriA inh, PrP 5UTR inh, PfHsp40 yeast)
CCOC(=O)C1CCN(C(=O)c2cc3c(=O)n4cccc(C)c4nc3s2)CC1	PfHsp40 yeast 32
COc1cccc(C2C(C(=O)c3ccc(C)o3)=C(O)C(=O)N2c2cc(C)on2)c1 (centres undefined)	none
N#Cc1nc(-c2cccs2)oc1N1CCN(Cc2ccccc2)CC1	SSB-PriA inh 41
COc1ccc2c(c1)[C@@H]1[C@H](CO2)[C@H](c2ccccc2)[C@]2(C)C(=O)Nc3ccc(C)cc3C(=O)N12	none (no result: PrPC TRFRET)
Fc1ccc(Cn2ccc(-c3cnc(-c4ccccc4)s3)n2)cc1	PfHsp40 yeast 58
Fc1ccc(C=NN2CCCCC2)c(F)c1	SSB-PriA inh 43 (no result: MazEF act, PrP 5UTR inh, PfHsp40 yeast, PrPC TRFRET)
N#C/C(=C/c1ccc(-c2ccccc2[N+](=O)[O-])o1)C(N)=O	MazEF act 54.2
NC(=O)C1CC(=O)N(c2ccc(OCC(=O)Nc3ccccc3F)cc2)C1 (centres undefined)	none
COc1ccc(C(=O)CC(=O)C(=O)Nc2cccc(F)c2)cc1	PfHsp40 yeast 39
Oc1c(C(Nc2nc3ccccc3s2)c2ccco2)ccc2cccnc12 (centres undefined)	PrPC TRFRET 25
COc1ccc(OC)c(N)c1	SSB-PriA inh 74
CCc1ccc(C(c2c(C)nn(-c3ccccc3)c2N)c2c(C)nn(-c3ccccc3)c2N)cc1	none
CC1(C)C(=O)Nc2ccccc2N1C(=O)c1ccc([N+](=O)[O-])cc1	none
Cc1ccccc1C(=O)Nc1ccc(-c2ccc3nnc(-c4ccccn4)n3n2)cc1	SSB-PriA inh 70 (no result: MazEF act, PrP 5UTR inh, PfHsp40 yeast, PrPC TRFRET)
Cc1ccc([N+](=O)[O-])cc1NC(=S)NC(=O)c1cccnc1	none
CC(C)c1ccc(-c2nnn(CCC(=O)O)n2)cc1	PrP 5UTR inh 73 (no result: PrPC TRFRET)
CN1Cc2ccccc2-n2nncc2C1	none
CCOC(=O)[C@]12Cc3cc(OC)ccc3[C@H]1N(C)C(=O)c1cc(OC)ccc12	none (no result: MazEF act, SSB-PriA inh, PrP 5UTR inh, PfHsp40 yeast)
CC(C)(C)C1CCc2[nH]c3ccccc3c(=O)c2C1 (centres undefined)	PfHsp40 yeast 102
Cc1[nH]nc(C(=O)NN=Cc2ccccc2Cl)c1N=NN(C)C	PfHsp40 yeast 41
Cc1ccc(C2Nc3ccccc3-c3nc4ccccc4n32)o1 (centres undefined)	none
COCCCNC(=S)NNC(=O)c1ccccn1	SSB-PriA inh 82
Cc1ccc(-n2ncc3c2CC(C)(C)CC3NC(=O)c2c(C)noc2C)cc1 (centres undefined)	PfHsp40 yeast 91 (no result: SSB-PriA inh)
O=C(Nc1ccccc1-c1nnn(CC(=O)N2CCOCC2)n1)c1ccc(F)cc1	none
COc1cc2ccccc2cc1C(=O)N(CCN(C)C)c1nc2ccc(Br)cc2s1	SSB-PriA inh 49
Cc1cc(C)c2nc(N(CCN(C)C)C(=O)c3ccc4ccccc4c3)sc2c1	SSB-PriA inh 38!
O=C(O)C(C(=O)O)=C1C2CC3CC(C2)CC1C3	none
CC(C)=CCc1cc(-c2oc3cc(O)cc(O)c3c(=O)c2O)ccc1O	MazEF act 57
CCSC(C)CC1CC(=NO)c2c(C)noc2C1 (centres undefined)	none (no result: MazEF act, PrP 5UTR inh, PfHsp40 yeast, PrPC TRFRET)
CCOC(=O)c1sc(N2C(=O)C(O)=C(C(=O)c3ccc(C)o3)C2c2ccc(OC)c(OC)c2)nc1C (centres undefined)	PfHsp40 yeast 42
Clc1cccc(/C(Cc2nc3ccccc3[nH]2)=N\Nc2ccccc2)c1	MazEF act 61 (no result: SSB-PriA inh)
Cc1c2cc(O)c(=O)cc-2oc2cc(O)c(O)cc12	MazEF act 410, PrPC TRFRET 60
O=C(Nc1cc(S(=O)(=O)N2CCOCC2)ccc1Cl)C(=O)c1c(-c2ccccc2)cc2ccccn12	PfHsp40 yeast 66
Clc1nc(-c2ccccn2)n[nH]1	SSB-PriA inh 163 (no result: MazEF act, PrP 5UTR inh, PfHsp40 yeast, PrPC TRFRET)
CC1CCN(c2cc(N3CCOCC3)c([N+](=O)[O-])cc2F)CC1	none
O=C(Nc1nc(-c2ccccn2)cs1)C(c1ccccc1)c1ccccc1	none (no result: MazEF act, PrP 5UTR inh, PfHsp40 yeast, PrPC TRFRET)

Source: PubChem
